# Shown is part of a subset that was picked to be rich in the strongest signals.
# Experiments:
# Assay in all cases: glycan array binding signal (z-score within array); higher = stronger binding
# Details in all cases: glycan notation: IUPAC condensed, linker removed
# Gal(b1-4)GlcNAc6P = biological target: Gal(b1-4)GlcNAc6P
# Method in brief: (§1)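 From the Consortium for Functional Glycomics database, 3228 arrays were curated, keeping only those whose protein sequence was available. Binding is given as a within-array Z-score averaged across arrays sharing a protein sequence and across linkers. Negative Z-scores can be read as non-binding.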
# Gal6S(b1-4)GlcNAc6S = biological target: Gal6S(b1-4)GlcNAc6S
# Method in brief: as §1
# Glc(b1-6)Glc = biological target: Glc(b1-6)Glc
# Method in brief: as §1
# [1] = biological target: GlcA3S(b1-3)Gal(b1-4)GlcNAc(b1-2)Man
# Method in brief: as §1
# [2] = biological target: GlcNAc(a1-4)Gal(b1-4)GlcNAc(b1-3)Gal(b1-4)GlcNAc(b1-3)Gal(b1-4)GlcNAc
# Method in brief: as §1
# [3] = biological target: GlcNAc(b1-3)Gal(b1-4)GlcNAc
# Method in brief: as §1
# [4] = biological target: GlcNAc(b1-4)Gal(b1-4)GlcNAc
# Method in brief: as §1
# Kdn(a2-6)Gal(b1-4)GlcNAc = biological target: Kdn(a2-6)Gal(b1-4)GlcNAc
# Method in brief: as §1
# [5] = biological target: Man(a1-2)Man(a1-2)Man(a1-3)Man
# Method in brief: as §1
# [6] = biological target: Neu5Ac(a2-3)Gal(b1-3)GlcNAc(b1-3)Gal(b1-4)GlcNAc
# Method in brief: as §1
# [7] = biological target: Neu5Ac(a2-3)Gal(b1-4)GlcNAc
# Method in brief: as §1
# [8] = biological target: Neu5Ac(a2-3)Gal(b1-4)[Fuc(a1-3)]GlcNAc(b1-6)[Gal(b1-3)]GalNAc
# Method in brief: as §1
# Neu5Ac(a2-6)GalNAc = biological target: Neu5Ac(a2-6)GalNAc
# Method in brief: as §1
# Neu5Ac(a2-8)Neu5Ac = biological target: Neu5Ac(a2-8)Neu5Ac
# Method in brief: as §1
# [9] = biological target: Neu5Ac(a2-8)Neu5Ac(a2-8)Neu5Ac
# Method in brief: as §1
# Neu5Ac(b2-6)GalNAc = biological target: Neu5Ac(b2-6)GalNAc
# Method in brief: as §1
# [10] = biological target: Neu5Gc(a2-3)Gal(b1-3)[Fuc(a1-4)]GlcNAc
# Method in brief: as §1
# [11] = biological target: Neu5Gc(a2-8)Neu5Ac(a2-3)Gal(b1-4)GlcNAc
# Method in brief: as §1
# Fuc(a1-2)Gal = biological target: Fuc(a1-2)Gal
# Method in brief: as §1
# [12] = biological target: Fuc(a1-3)[Gal3S(b1-4)]GlcNAc6S
# Method in brief: as §1
# Gal(a1-3)Gal(b1-4)Glc = biological target: Gal(a1-3)Gal(b1-4)Glc
# Method in brief: as §1
# Gal(a1-3)Gal(b1-4)GlcNAc = biological target: Gal(a1-3)Gal(b1-4)GlcNAc
# Method in brief: as §1
# Gal(a1-4)Gal(b1-4)Glc = biological target: Gal(a1-4)Gal(b1-4)Glc
# Method in brief: as §1
# Gal(b1-3)GlcNAc = biological target: Gal(b1-3)GlcNAc
# Method in brief: as §1
# [13] = biological target: Gal(b1-3)[Fuc(a1-4)]GlcNAc(b1-3)Gal(b1-4)[Fuc(a1-3)]GlcNAc
# Method in brief: as §1
# Gal(b1-4)Glc = biological target: Gal(b1-4)Glc
# Method in brief: as §1
# Gal(b1-4)Glc6S = biological target: Gal(b1-4)Glc6S
# Method in brief: as §1
# [14] = biological target: Gal(b1-4)GlcNAc(b1-3)Gal(b1-4)GlcNAc
# Method in brief: as §1
# [15] = biological target: Gal(b1-4)GlcNAc(b1-3)Gal(b1-4)GlcNAc(b1-3)Gal(b1-4)GlcNAc
# Method in brief: as §1
# Gal3S(b1-4)GlcNAc = biological target: Gal3S(b1-4)GlcNAc
# Method in brief: as §1
# [16] = biological target: Gal3S(b1-4)[Fuc(a1-3)]Glc
# Method in brief: as §1
# Gal3S4S(b1-4)GlcNAc = biological target: Gal3S4S(b1-4)GlcNAc
# Method in brief: as §1
# Gal3S6S(b1-4)GlcNAc6S = biological target: Gal3S6S(b1-4)GlcNAc6S
# Method in brief: as §1
# Gal4S(b1-4)GlcNAc = biological target: Gal4S(b1-4)GlcNAc
# Method in brief: as §1
# Glc(a1-6)Glc(a1-6)Glc = biological target: Glc(a1-6)Glc(a1-6)Glc
# Method in brief: as §1
# [17] = biological target: Man(a1-2)Man(a1-2)Man(a1-6)[Man(a1-3)]Man
# Method in brief: as §1
# Man(a1-2)Man(a1-3)Man = biological target: Man(a1-2)Man(a1-3)Man
# Method in brief: as §1
# [18] = biological target: Man(a1-2)Man(a1-3)[Man(a1-2)Man(a1-6)]Man(a1-6)[Man(a1-2)Man(a1-2)Man(a1-3)]Man(b1-4)GlcNAc(b1-4)GlcNAc
# Method in brief: as §1
# [19] = biological target: Neu5Ac(a2-3)Gal(b1-3)GalNAc(b1-3)Gal(b1-4)GlcNAc
# Method in brief: as §1
# [20] = biological target: Neu5Ac(a2-3)Gal(b1-4)[Fuc(a1-3)]GlcNAc6S
# Method in brief: as §1
# [21] = biological target: Neu5Ac(a2-6)Gal(b1-4)GlcNAc(b1-2)Man(a1-3)[Gal(b1-4)GlcNAc(b1-2)Man(a1-6)]Man(b1-4)GlcNAc(b1-4)GlcNAc
# Method in brief: as §1
binder,measurement,setting,value
"SGC, Q9M345 (protein) QNLNFTYNGFHPPLTDISLQGLATVTPNGLLKLTNTSVQKTGHAFCTERIRFKDSQNGNVSSFSTTFVFAIHSQIPTLSGHGIAFVVAPTLGLPFALPSQYIGLFNISNNGNDTNHIFAVEFDTIQSSEFGDPNDNHVGIDLNGLRSANYSTAGYRDDHDKFQNLSLISRKRIQVWIDYDNRSHRIDVTVAPFDSDKPRKPLVSYVRDLSSILLEDMYVGFSSATGSVLSEHFLVGWSFRLNGEAPMLSLSKLPKLPRFEPRRIS",glycan array binding signal (z-score),Gal(b1-4)GlcNAc6P,-0.448
same,glycan array binding signal (z-score),Gal6S(b1-4)GlcNAc6S,0.254
same,glycan array binding signal (z-score),Glc(b1-6)Glc,-0.344
same,glycan array binding signal (z-score),[1],-0.501
same,glycan array binding signal (z-score),[2],-0.351
same,glycan array binding signal (z-score),[3],-0.367
same,glycan array binding signal (z-score),[4],-0.349
same,glycan array binding signal (z-score),Kdn(a2-6)Gal(b1-4)GlcNAc,-0.393
same,glycan array binding signal (z-score),[5],-0.36
same,glycan array binding signal (z-score),[6],-0.413
same,glycan array binding signal (z-score),[7],-0.311
same,glycan array binding signal (z-score),[8],8.35
same,glycan array binding signal (z-score),Neu5Ac(a2-6)GalNAc,-0.34
same,glycan array binding signal (z-score),Neu5Ac(a2-8)Neu5Ac,-0.356
same,glycan array binding signal (z-score),[9],-0.347
same,glycan array binding signal (z-score),Neu5Ac(b2-6)GalNAc,-0.286
same,glycan array binding signal (z-score),[10],-0.349
same,glycan array binding signal (z-score),[11],-0.365
"NESD (Drosophila melanogaster), NP_610025.1 (protein) MGHHHHHHSSGVDLGTENLYFQSMMEVFTFEKSYLERLKEAEAVLSWEGAVMPASQVRSEWKSYVELKIEPAGWQAIWKIPRVICEDLKLRYPTIVYGYVEQVIFDELKAVFVVTAVQDSDVHLPESNEVSLVELWPTVQQENAALNVDTTAECIDRLRFFYTHVWMPWDKDYDDDRDWVQQHLQARIQLVCDLSKNRLPRPLALHMRTLLAEAKYIQQRLDYLELDLSDAESDDEAVELNDSVAEPARKQSKAGSANGCLNVSSLPVTDLMCLHLRMAIIRSEFEILENPEMRRAYSELQSNSLKRLRCSSGRTRQSEDLLVERNSISHVVTLPGKLQQQLELLKLAQTLVKPESKVQLSNTLQDVLSICQSNDDILLSPGEHTIKFLEHLNDNGSLRGLTQPEAILSPAADLSLLPVVCSSDEDSTLLVIDGDYTLSELVLDCRHVRRGILLRNGTLTMRGCRLLGDGSSSTQEGIVCMPGASVELKSCLIENFAVGVSMRPKSSAELGSVQFKTCKTGLELLEKSASVNLQGSKCSFENCALGILADGFVLGEQRTEKVLVLNKFSELQRYNEDNLLGNCSFYNCKKNVRVFNESGQLLAQRSHQQLLEDELGGENKENIQLV",glycan array binding signal (z-score),Fuc(a1-2)Gal,0.437
same,glycan array binding signal (z-score),[12],1.18
same,glycan array binding signal (z-score),Gal(a1-3)Gal(b1-4)Glc,-0.126
same,glycan array binding signal (z-score),Gal(a1-3)Gal(b1-4)GlcNAc,-0.108
same,glycan array binding signal (z-score),Gal(a1-4)Gal(b1-4)Glc,-0.242
same,glycan array binding signal (z-score),Gal(b1-3)GlcNAc,-0.219
same,glycan array binding signal (z-score),[13],-0.47
same,glycan array binding signal (z-score),Gal(b1-4)Glc,3.98
same,glycan array binding signal (z-score),Gal(b1-4)Glc6S,2.75
same,glycan array binding signal (z-score),[14],0.201
same,glycan array binding signal (z-score),[15],0.303
same,glycan array binding signal (z-score),Gal3S(b1-4)GlcNAc,0.142
same,glycan array binding signal (z-score),[16],-0.195
same,glycan array binding signal (z-score),Gal3S4S(b1-4)GlcNAc,0.201
same,glycan array binding signal (z-score),Gal3S6S(b1-4)GlcNAc6S,1.17
same,glycan array binding signal (z-score),Gal4S(b1-4)GlcNAc,0.349
same,glycan array binding signal (z-score),Glc(a1-6)Glc(a1-6)Glc,6.3
same,glycan array binding signal (z-score),[17],-0.364
same,glycan array binding signal (z-score),Man(a1-2)Man(a1-3)Man,-0.316
same,glycan array binding signal (z-score),[18],0.313
same,glycan array binding signal (z-score),[19],0.016
same,glycan array binding signal (z-score),[20],0.068
same,glycan array binding signal (z-score),[21],0.256

# Reference: the supplement of paper PMC8728848
